Several values for one entry are separate records, joined by “and”; a condition that tells them apart may be missing. Equal values may be shown once. Some compounds were tested as several samples or in several runs, with calls that do not always agree. Activity calls are given as the source filed them. The calls were made as follows: active = hit-call score of the fitted dose curve at least 0.9, where 1 is the maximum; inactive = score below 0.9.

This is an account of results in PubChem BioAssay (EPA / NIEHS).

Read-out in assay [1]: Interleukin-8 (IL8), CXCL8 (gene 3576)
The experiment in a line: BSK_MyoF_IL8: BioMAP Diversity Plus: MyoF Assay for Interleukin-8 (IL8) Biomarker Activity (AID 2284261). The settings on record: primary human lung fibroblasts. The method, boiled down: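 DMSO-normalised, upward-fitted IL-8 ELISA signal; human lung fibroblasts, 24 h chemical treatment.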

Read-out in the next assay: Decorin, DCN (gene 1634)
The experiment in a line: BSK_MyoF_Decorin: BioMAP Diversity Plus: MyoF Assay for Decorin Biomarker Activity (AID 2284265). Particulars: primary human lung fibroblasts. The method, boiled down:
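In this multiplexed fibroblast system, secreted or surface decorin is detected by ELISA one day after dosing, with increases scored against the DMSO vehicle.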

Assay [2] in a line: BSK_MyoF_SRB: Viability Assessment in the BioMAP Diversity Plus: MyoF Assay (AID 2284267).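 Also: total protein by SRB absorbance in parallel cultures as cytotoxicity measure; cells assessed 24 h after compound addition.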 The settings on record: primary human lung fibroblasts. The method, boiled down: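 Human lung fibroblasts dosed with chemical and assessed 24 h later for overt cytotoxicity in parallel cultures. Total protein quantified by sulforhodamine B staining (0.1% SRB after 10% TCA fixation), read at 560 nm, analysed in positive direction versus DMSO baseline.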

Read-out in assay [3]: Matrix Metallopeptidase 1 (MMP1), MMP1 (gene 4312)
The experiment in a line: BSK_MyoF_MMP1: BioMAP Diversity Plus: MyoF Assay for Matrix Metallopeptidase 1 (MMP1) Biomarker Activity (AID 2284268). The settings on record: primary human lung fibroblasts. A digest of the protocol:
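Fibroblasts from human lung receive compound for 24 h before ELISA quantitation of MMP1. DMSO serves as baseline, and the endpoint is fitted for signal gain.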

Read-out in assay [4]: Intercellular Adhesion Molecule 1 (ICAM1), ICAM1 (gene 3383)
The experiment in a line: BSK_BE3C_ICAM1: BioMAP Diversity Plus: BE3C Assay for Intercellular Adhesion Molecule 1 (ICAM1) Biomarker Activity (AID 2284278).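 As to outcome: cell-surface ICAM-1 protein level quantified by ELISA.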 Particulars: primary human bronchial epithelial cells. A digest of the protocol: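 Primary human bronchial epithelial cells were exposed to compound for 24 h, after which cell-surface ICAM-1 was quantified by ELISA. Activity was fitted in the gain-of-signal direction against DMSO as negative control and baseline.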

Read-out in assay [5]: Interferon-inducible T-cell alpha chemoattractant (ITAC), CXCL11 (gene 6373)
Kind of assay: BSK_BE3C_ITAC: BioMAP Diversity Plus: BE3C Assay for Interferon-inducible T-cell alpha chemoattractant (ITAC) Biomarker Activity (AID 2284279). The settings on record: primary human bronchial epithelial cells. The method, boiled down: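 ELISA for I-TAC in primary human bronchial epithelial cultures 24 h post-treatment, fitted relative to DMSO baseline in positive direction. Cytotoxicity checked in parallel cultures by sulforhodamine B protein staining.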

Read-out in assay [6]: Interleukin-8 (IL8), CXCL8 (gene 3576)
Kind of assay: BSK_BE3C_IL8: BioMAP Diversity Plus: BE3C Assay for Interleukin-8 (IL8) Biomarker Activity (AID 2284280). The settings on record: primary human bronchial epithelial cells. A digest of the protocol: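 IL-8 signal gain, normalised to DMSO vehicle, was scored after a 24 h chemical exposure of primary human bronchial epithelial cells, with detection by ELISA.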

Read-out in assay [7]: Epidermal growth factor receptor (EGFR), EGFR (gene 1956)
The experiment in a line: BSK_BE3C_EGFR: BioMAP Diversity Plus: BE3C Assay for Epidermal growth factor receptor (EGFR) Biomarker Activity (AID 2284281). Particulars: primary human bronchial epithelial cells. The method, boiled down: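 Compound is added to human bronchial epithelial cells, cells incubate 24 h, then EGFR is detected by ELISA. Values reflect positive-direction fitting relative to DMSO.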

Read-out in another assay: KRT18 (gene 3875)
Kind of assay: BSK_BE3C_Keratin818: BioMAP Diversity Plus: BE3C Assay for Keratin 818 Biomarker Activity (AID 2284282). The settings on record: primary human bronchial epithelial cells. A digest of the protocol: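 Human primary bronchial epithelial cells in the BE3C system were exposed to test chemical for 24 h, then Keratin 8/18 was quantified by ELISA. Activity was fitted in the positive direction against DMSO as negative control and baseline.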

Read-out in assay [8]: Matrix Metallopeptidase 9 (MMP9), MMP9 (gene 4318)
Kind of assay: BSK_BE3C_MMP9: BioMAP Diversity Plus: BE3C Assay for Matrix Metallopeptidase 9 (MMP9) Biomarker Activity (AID 2284283). Particulars: primary human bronchial epithelial cells. A digest of the protocol:
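Endpoint is the ELISA MMP-9 signal in human primary bronchial epithelial cultures taken 24 h after chemical dosing. DMSO serves as negative control and baseline, with gain-of-signal fitting.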

Read-out in assay [9]: Plasminogen activator inhibitor-1 (PAI1), SERPINE1 (gene 5054)
Kind of assay: BSK_CASM3C_PAI1: BioMAP Diversity Plus: CASM3C Assay for Plasminogen activator inhibitor-1 (PAI1) Biomarker Activity (AID 2284284).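 Also: PAI-1 protein level measured by ELISA 24 h after dosing.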 Particulars: primary human coronary artery smooth muscle cells.

Read-out in assay [10]: Monocyte Chemoattractant Protein-1 (MCP1), CCL2 (gene 6347)
Kind of assay: BSK_hDFCGF_MCP1: BioMAP Diversity Plus: hDFCGF Assay for Monocyte Chemoattractant Protein-1 (MCP1) Biomarker Activity (AID 2284285). The settings on record: primary human foreskin fibroblasts. A digest of the protocol: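 Human foreskin fibroblasts (hDFCGF system) were exposed to compound and secreted MCP-1 was measured by ELISA after 24 hours. Activity was fitted relative to DMSO. Cytotoxicity was checked by SRB total-protein staining in parallel cultures.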

Read-out in assay [11]: Intercellular Adhesion Molecule 1 (ICAM1), ICAM1 (gene 3383)
The experiment in a line: BSK_hDFCGF_ICAM1: BioMAP Diversity Plus: hDFCGF Assay for Intercellular Adhesion Molecule 1 (ICAM1) Biomarker Activity (AID 2284287). The settings on record: primary human foreskin fibroblasts. A digest of the protocol: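 Primary human foreskin fibroblasts (hDFCGF system) dosed with chemical; ICAM-1 quantified by ELISA at 24 h relative to DMSO. Parallel SRB total-protein staining to assess overt cytotoxicity.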

Read-out in assay [12]: TIMP metallopeptidase inhibitor 2 (TIMP2), TIMP2 (gene 7077)
Kind of assay: BSK_hDFCGF_TIMP2: BioMAP Diversity Plus: hDFCGF Assay for TIMP metallopeptidase inhibitor 2 (TIMP2) Biomarker Activity (AID 2284289). Particulars: primary human foreskin fibroblasts. The method, boiled down: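 Primary human foreskin fibroblasts in the hDFCGF system, dosed for 24 h; TIMP-2 level measured by ELISA, fitted in the positive direction against DMSO; cytotoxicity checked in parallel by sulforhodamine B total protein staining.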

Read-out in assay [13]: Thrombomodulin, THBD (gene 7056)
Kind of assay: BSK_LPS_Thrombomodulin: BioMAP Diversity Plus: LPS Assay for Thrombomodulin Biomarker Activity (AID 2284296). The settings on record: primary human HUVEC with PBMC. The method, boiled down: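 Human umbilical vein endothelial cells co-cultured with PBMC and stimulated with LPS; cell-surface thrombomodulin measured by ELISA 24 hours after compound. Gain or loss versus DMSO; cytotoxicity checked by SRB staining in parallel cultures.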

A short description of assay [14]: IUF_NPC2c_oligodendrocyte_migration_120hr: Leibniz Research Institute for Environmental Medicine (IUF) 120-hour Neural Progenitor Cell Migration Assay for Oligodendrocyte Migration (NPC2c) (AID 2284297).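 Also: O4-positive oligodendrocyte migration distance divided by radial glia migration distance.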 A digest of the protocol: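 Using fetal brain neural progenitor spheres differentiating in N2 medium at 37C, compounds were present for 120 h. Oligodendrocyte migration distance, normalized to radial glia migration, was measured from imaged O4 staining.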

Assay [15] is described as follows: IUF_NPC2a_radial_glia_migration_120hr: Leibniz Research Institute for Environmental Medicine (IUF) 120-hour Neural Progenitor Cell Migration Assay for Radial Glia Migration (NPC2a) (AID 2284298). A digest of the protocol: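 Exposure of 0.3 mm primary hNPC spheres runs day 0 to 120 h with a half-volume medium change at day 3. Fixed cells get Hoechst staining; high-content analysis of nuclear positions yields radial glia migration distance per well, compared against DMSO controls.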

Assay [16] in a line: IUF_NPC2a_radial_glia_migration_72hr: Leibniz Research Institute for Environmental Medicine (IUF) 72-hour Neural Progenitor Cell Migration Assay for Radial Glia Migration (NPC2a) (AID 2284299). The method, boiled down: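 Human fetal cortex (GW 16-19) neural progenitor spheres, 0.3 mm, plated on poly-D-lysine/laminin in N2 differentiation medium with compound from day 0. Radial glia migration distance (um, sphere core edge to migration edge) measured manually in four directions on 72 h brightfield images; well mean used.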

Assay [17] in a line: IUF_NPC2b_neuronal_migration_120hr: Leibniz Research Institute for Environmental Medicine (IUF) 120-hour Neural Progenitor Cell Migration Assay for Neuron Migration (NPC2b) (AID 2284300). A digest of the protocol: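 Fetal human NPC spheres migrate on PDL/laminin during 120 h compound treatment; neuronal migration distance, glia-normalized, scored versus DMSO control.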
A short description of assay [18]: IUF_NPC3_neuronal_differentiation_120hr: Leibniz Research Institute for Environmental Medicine (IUF) 120-hour Neuronal Differentiation Assay (NPC3) (AID 2284301). The method, boiled down:
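Single 0.3 mm neurospheres from human fetal cortex were plated in differentiation medium containing test compound. Medium was half-replaced on day 3. After 120 h cells were fixed, immunostained and imaged, and neuronal fraction was scored against DMSO control.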

Take `CSCCC=O`: the outcome in [1] was “inactive”; with Decorin, DCN (gene 1634), “inactive”; in assay [2], “inactive”; in [3], “inactive”.
With `Cc1cc(CCC(=O)OCCOCCOCCOC(=O)CCc2cc(C)c(O)c(C(C)(C)C)c2)cc(C(C)(C)C)c1O`, the outcome in [1] is “inactive”; with Decorin, DCN (gene 1634) it was “inactive”; in [2] it was “inactive”; in [3], “inactive”.
Turning to `c1ccc(Oc2ccccc2)cc1`, the outcome in assay [1] was “inactive”; with Decorin, DCN (gene 1634) it was “inactive”; in [2], “inactive”; in assay [3] it was “inactive”.
As to `CC(=O)C1(C)CC2=C(CCCC2(C)C)CC1C` (stereo not drawn), the outcome is “inactive” in assay [1] and “inactive” with Decorin, DCN (gene 1634). In addition, the half-maximal activity concentration (AC50) in assay [2] is 14.6 µM (active); in [3], 4.66 µM (active).
For the molecule `C=C(C)C(=O)OCC(CC)(COC(=O)C(=C)C)COC(=O)C(=C)C`, in assay [1], the result was inactive. Besides, the AC50 in the assay with Decorin, DCN (gene 1634) is 10.1 µM (active); in [2] it was 15.5 µM (active); in [3], 5.25 µM (active).
On to `O=C1OC2(c3ccccc31)c1ccc(O)c(Br)c1Oc1c2ccc(O)c1Br`, for which the outcome was “inactive” in [1]; “inactive” with Decorin, DCN (gene 1634); “inactive” in [2]; “inactive” in [3].
With `CC(=O)Nc1ccc(C(=O)CCl)cc1`, the figures for the AC50 in assay [1] and in assay [2] were 29.6 µM (active) and 29.3 µM (active), respectively. Besides, the outcome in the assay with Decorin, DCN (gene 1634) was “inactive”; in [3], “inactive”.
On to `IC(I)I`, for which the outcome is “inactive” in [1]; “inactive” with Decorin, DCN (gene 1634); “inactive” in [2]; “inactive” in assay [3].
With `C1=CC2C3C=CC(C3)C2C1` (stereo not drawn), the outcome was “inactive” in assay [1]; “inactive” with Decorin, DCN (gene 1634); “inactive” in assay [2]; “inactive” in [3].
Turning to `CS(=O)(=O)c1ccc(C2=C(c3ccccc3)C(=O)OC2)cc1`, the outcome in assay [1] was “inactive”; with Decorin, DCN (gene 1634), “inactive”; in assay [2], “inactive”; in assay [3] it was “inactive”.
In the case of `CCCCCCC(CO)CCCC` (stereo not drawn), the AC50 was 20 µM (active) in assay [4]; 30.9 µM (active) and 35 µM (active) in assay [10]; 35.6 µM (active) and 34.7 µM (active) in assay [11]; 30.6 µM (active) and 37.3 µM (active) in assay [12]. The outcome (in assay [4]; in assay [5]; in assay [6]; in assay [7]; with KRT18 (gene 3875); in assay [8]) was inactive. The result in assay [9] and in assay [13] was inactive.
On to `COCCc1ccc(OCC(O)CNC(C)C)cc1` (stereo not drawn), for which the call in [14], in [15], in [16], in [17] and in assay [18] was inactive.
Turning to `C=CC(C)(O)CCC=C(C)C` (stereo not drawn), the outcome (in assay [4]; in assay [5]; in assay [6]; in assay [7]; with KRT18 (gene 3875); in assay [8]) was inactive. The result in [9], in assay [10], in [11], in assay [12] and in assay [13] was inactive.
